# The entries come from a sample that favours hits as a whole.
# FECH inh = inhibitors of human ferrochelatase; P22830; purified FECH, Ni-mesoporphyrin absorbance 550 nm; calls only at 10 µM (by protocol); hit rate 3.3% among 20,000; AID 1671448;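 active = enzyme reaction rate more than 3 SD below the solvent-only control wells on the same plate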;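 also: lower slope than DMSO wells means FECH inhibition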
# Target sequence (P22830 whole entry, looked up): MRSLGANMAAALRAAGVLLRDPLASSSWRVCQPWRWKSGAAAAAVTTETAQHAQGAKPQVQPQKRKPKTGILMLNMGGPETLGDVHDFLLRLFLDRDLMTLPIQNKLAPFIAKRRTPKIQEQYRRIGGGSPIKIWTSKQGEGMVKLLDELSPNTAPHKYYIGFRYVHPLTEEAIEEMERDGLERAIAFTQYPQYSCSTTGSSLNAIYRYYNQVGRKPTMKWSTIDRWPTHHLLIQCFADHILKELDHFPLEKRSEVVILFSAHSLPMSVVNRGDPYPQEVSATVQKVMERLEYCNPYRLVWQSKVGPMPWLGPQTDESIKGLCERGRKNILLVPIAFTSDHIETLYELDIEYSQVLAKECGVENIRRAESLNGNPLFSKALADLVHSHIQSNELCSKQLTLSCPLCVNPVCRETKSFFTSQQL
# The depositor's hits bear a star; i = inactive; + = active, no number.
SMILES,FECH inh
CCCc1nnc2sc(CCCN3CCCCCC3)nn12,i
CCc1ccc(NC(=O)CN2CCN(Cc3ccc(F)cc3Cl)S2(=O)=O)cc1,i
CCc1c(C)nc2ncnn2c1Sc1ccccc1NC(=O)COc1ccc(C)cc1,i
CC/C=C\CCCN1CCC2(CC1)CNC(=O)C2,i
CN1Cc2ccccc2CC1C(=O)NCc1cc2ccc(F)cc2[nH]c1=O (stereo not given),i
Cc1ccc(Cn2c(=O)c3cnc(-c4cccs4)nc3n(C)c2=O)cc1,i
COc1ccc(OC)c(Nc2nc(NCc3ccccc3OC)nc3c2cnn3-c2ccccc2)c1,i
CCc1c(C)nc2ncnn2c1Sc1ccc(NC(=O)Nc2cccc(C(=O)OC)c2)cc1,i
Cc1cccc(-c2cc(N3CCN(S(=O)(=O)c4ccc(CC(C)C)cc4)CC3)ncn2)c1,+
O=C(c1cccc(CC2CCNCC2)c1)N1CCc2[nH]ncc2C1,i
Clc1cccc(Nc2nc(N3CCCC3)nc3c2cnn3-c2ccccc2)c1,i
O=c1c(Nc2cccc(Cl)c2)c(-c2ccc3c(c2)CCCC3)c1=O,i
COc1ccc(CC(=O)Nc2ccccc2Sc2c(C)c(C)nc3nc(-c4ccccc4)nn23)cc1,i
Cc1nc(C(=O)NCC2(c3ccc(F)cc3)CCOC2)cs1 (stereo not given),i
CCC(C)NC(=O)Cn1c(=O)n(Cc2ccc(C(=O)NC)cc2)c(=O)c2cc(OC)c(OC)cc21 (stereo not given),+
CC(=O)c1cccc(NC(=O)CN2CCCN(Cc3ccccc3Cl)S2(=O)=O)c1,i
c1ccc(-c2ncn(CCc3csc(-c4ncccn4)n3)c2C2CC2)cc1,i
COc1ccc(S(N)(=O)=O)cc1-c1noc(C(C)(C)C)n1,i
CCN1CCN(C(=O)c2ccc3oc(=O)n(Cc4ccc(C)cc4)c3c2)CC1,i
CCC(=O)Nc1nc2n(n1)C(c1c(F)cccc1Cl)C=C(c1ccc(Cl)cc1)N2 (stereo not given),i
Cc1ccc(C)c(S(=O)(=O)NCc2nc3cccnc3n2C2CCCC2)c1,i
CCCNC(=O)c1cc2n(n1)CC(C)(C(=O)NCc1ccc(C)cc1)N(C)C2=O (stereo not given),i
CC(C)CCNC(=O)CN1c2ccc(Br)cc2-c2ccccc2S1(=O)=O,+
COC(=O)[C@H]1C[C@@H](O)CCN1S(=O)(=O)c1cc(C)c(Cl)cc1C,i
CCOC(=O)Cn1c(=O)n(-c2ccc(F)cc2)c2nc(-c3ccc(SC)cc3)nc(C(N)=O)c21,i
SMILES,FECH inh
O=C(c1cc(-c2ccc(O)cc2)n[nH]1)N1CC(c2ccncc2)C1,i
Fc1ccc(N2CCN(c3nc(Nc4ccccc4)c4cnn(-c5ccccc5)c4n3)CC2)cc1,i
COCc1nc2cccnc2n1C1CCN(S(C)(=O)=O)CC1,i
CC(=O)c1ccc(NC(=O)c2nc3ccccc3n(C)c2=O)cc1,i
CCOC(=O)CCc1c(C)nc2nc(CNc3cc(Cl)ccc3OC)[nH]n2c1=O,i
O=C(CN1c2ccc(Br)cc2-c2ccccc2S1(=O)=O)NC1CC1,+
COc1ccc(C2C=C(c3ccccc3)Nc3nc(NS(=O)(=O)c4ccc(C)cc4)nn32)cc1 (stereo not given),i
CSc1nccc(-c2ccc(Cl)cc2Cl)n1,+
OCc1cc(-c2nccc(C3CCCC3)n2)ccc1F,i
Cc1ccccc1NCc1nc2nc(C)c(Cc3ccc(Cl)cc3)c(=O)n2[nH]1,i
Cc1ccc(C)c(CN2CC(=O)N(Cc3ccc(Cl)cc3)c3ccccc3S2(=O)=O)c1,+
CCC(CC)n1nc(C)cc1NC(=O)C(C)Cn1cncn1 (stereo not given),i
CN1CCCN(C(=O)c2cc(CN(C)CCc3ccccc3)on2)CC1,i
Cc1ccc(C)c(Nc2c(-c3ccc4c(c3)CCCC4)c(=O)c2=O)c1,+
CCCn1cnnc1CN(C)C(=O)c1cc2ccccc2s1,i
COc1ccc(C(=O)N2CCc3c(c(C(=O)NCc4ccccc4)nn3C)C2)cc1,i
Cc1ccccc1Nc1nc(N2CCOCC2)nc2c1cnn2-c1ccccc1,i
CCc1ccc2c(c1)-c1ccccc1S(=O)(=O)N2CC(=O)NCCc1ccc(OC)c(OC)c1,i
CC(C)NC(=O)CN1c2ccc(Br)cc2-c2ccccc2S1(=O)=O,+
COc1ccccc1N1CCN(C(=O)CCc2nc(-c3cc4ccc(C)cc4[nH]c3=O)no2)CC1,+
CCOc1c(N2CCCCC2C)c(=O)c1=O (stereo not given),i
CCc1nc2nc(C)[nH]n2c(=O)c1NC(=O)Nc1cc(C)ccc1OC,i
CCn1ccnc1-c1c(-c2ccccc2)ncn1CCN1CCCCC1CO (stereo not given),i
O=C(NC1CCCCC1)c1nc[nH]c1C(=O)NCC1CC1,i
COC(=O)c1ccc(NC(=O)c2nc3ccccc3n(C)c2=O)cc1,i
Cc1ccc(Cl)c(CN2CCC(Cc3nnc(CO)n3C)CC2)c1F,+
O=C(NCCc1ccccc1)N1CCCCC1CCn1ccnc1 (stereo not given),i

# Bioassay records deposited in PubChem BioAssay by Corson Lab, School of Medicine, Indiana University.
